Laboratory results: PubChem BioAssay (Tox21)
A number with no mark means an inactive call. Records with an inconclusive call do not appear. Where a call stands in place of a potency, no number is given. The source made the active and inactive calls. Unless noted, calls come from the whole dose curve.

Columns and labels:
[1] = Nuclear factor erythroid 2-related factor 2/antioxidant responsive element (Nrf2/ARE) small molecule agonists: qHTS cell viability counter screen in human keratinocytes (AID 1919968; active = well fitted curve in the direction sought with a large enough effect in the repeat runs; an effect the other way counts as inactive or inconclusive; note: nearly all actives have a fitted effect of over 55% in size; note: potency is the fitted concentration of half-maximal effect)
Summary of the method: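 HaCaT ARE reporter line, 1,500 cells/well; 5 h settle, 37 C/5% CO2; cpd in DMSO pinned; 23 h exposure; CellTiter-Fluor, 1 h; fluorescence.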

[2] = Nuclear factor erythroid 2-related factor 2/antioxidant responsive element (Nrf2/ARE) small molecule agonists: luciferase reporter gene qHTS assay in human keratinocytes (AID 1919969); note: nearly all actives have a fitted effect of over 35% in size; note: potency is the fitted concentration of half-maximal effect
[3] = molecular target: KiSS-1 receptor (Homo sapiens) (UniProt Q969F8); test: Human kisspeptin (KISS1R) small molecule agonists, calcium flux assay in KISS1R-HEK293 cells (AID 1920064; active = well fitted curve in the direction sought with a large enough effect in the repeat runs; an effect the other way counts as inactive or inconclusive)
KiSS-1 receptor (Homo sapiens), sequence (Q969F8 whole entry, looked up): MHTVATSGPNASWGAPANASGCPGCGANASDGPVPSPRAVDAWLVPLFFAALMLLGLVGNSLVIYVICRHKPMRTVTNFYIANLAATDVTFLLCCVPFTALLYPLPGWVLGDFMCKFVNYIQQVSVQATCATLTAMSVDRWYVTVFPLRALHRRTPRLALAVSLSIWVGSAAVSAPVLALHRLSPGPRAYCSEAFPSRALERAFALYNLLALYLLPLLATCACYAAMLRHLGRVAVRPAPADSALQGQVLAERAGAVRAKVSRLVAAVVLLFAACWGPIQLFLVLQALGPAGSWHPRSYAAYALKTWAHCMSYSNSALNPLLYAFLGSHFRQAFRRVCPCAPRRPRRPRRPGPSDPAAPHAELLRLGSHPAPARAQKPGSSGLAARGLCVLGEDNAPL
Summary of the method: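 Stable human KISS1R HEK293 line; 18 h plating, 37 C/5% CO2; calcium dye 1 h 37 C; compound pin transfer; kinetic fluorescence Ex/Em 480/540, 3 min.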

[4] = G protein-coupled receptor (GPCR) small molecule agonists, calcium flux assay: HEK293 wild type cell line counter screen (AID 1920065)
Summary of the method: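 Kinetic fluorescence at Ex/Em 480/540, recorded every second over 3 min, served as the read-out after compound addition. Each compound was tested at 15 concentrations in triplicate on cells pre-loaded with calcium dye for 1 h.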

[5] = p53 small molecule agonists, cell-based qHTS assay with rat liver microsomes (AID 1963578)
Summary of the method: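 Read-out is beta-lactamase reporter fluorescence (LiveBLAzer, 2 h, room temperature, dark) in p53RE-bla cells treated 16 h at 37 C with compound, rat liver microsomes and NADPH, both 0.5 mg/mL final.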

[6] = p53 small molecule agonists, cell-based qHTS assay with human liver microsomes: qHTS cell viability counter screen (AID 1963579); note: nearly all actives have a fitted effect of over 45% in size; note: potency is the fitted concentration of half-maximal effect
Summary of the method: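 Cells carrying the p53 response-element beta-lactamase reporter are treated for 16 h at 37 C with test compounds in the presence of human liver microsomes and NADPH (both 0.5 mg/mL final); ATP-based CellTiter-Glo luminescence then reports viability.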

[7] = p53 small molecule agonists, cell-based qHTS assay with rat liver microsomes: qHTS cell viability counter screen (AID 1963580); note: nearly all actives have a fitted effect of over 45% in size; note: potency is the fitted concentration of half-maximal effect
Summary of the method: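 p53RE-bla HCT-116 cells (4,000/well) rested 5 h at 37 C, then given Tox21 compounds in DMSO with rat liver microsomes (0.5 mg/mL final) plus NADPH (0.5 mg/mL final) for 16 h at 37 C. Viability read by CellTiter-Glo luminescence after 30 min at room temperature.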

[8] = p53 small molecule agonists, cell-based qHTS assay (AID 1963582; active = well fitted activation curve with a large enough effect in the signal ratio in the repeat runs, not every such curve was filed as active; the % refers to the signal ratio)
Summary of the method: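 Reporter line: p53RE-bla. Pre-incubation 5 h, 37 C, 5% CO2; compound (DMSO, pin tool) 16 h, 37 C; B/G FRET substrate 2 h RT; fluorescence intensity read.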

[9] = molecular target: 5-hydroxytryptamine receptor 2A (Homo sapiens) (UniProt P28223); test: 5-hydroxytryptamine receptor 2A (HTR2A) small molecule antagonists, cell-based qHTS assay (AID 1963586); note: nearly all actives have a fitted effect of over 45% in size
5-hydroxytryptamine receptor 2A (Homo sapiens), sequence (P28223 whole entry, looked up): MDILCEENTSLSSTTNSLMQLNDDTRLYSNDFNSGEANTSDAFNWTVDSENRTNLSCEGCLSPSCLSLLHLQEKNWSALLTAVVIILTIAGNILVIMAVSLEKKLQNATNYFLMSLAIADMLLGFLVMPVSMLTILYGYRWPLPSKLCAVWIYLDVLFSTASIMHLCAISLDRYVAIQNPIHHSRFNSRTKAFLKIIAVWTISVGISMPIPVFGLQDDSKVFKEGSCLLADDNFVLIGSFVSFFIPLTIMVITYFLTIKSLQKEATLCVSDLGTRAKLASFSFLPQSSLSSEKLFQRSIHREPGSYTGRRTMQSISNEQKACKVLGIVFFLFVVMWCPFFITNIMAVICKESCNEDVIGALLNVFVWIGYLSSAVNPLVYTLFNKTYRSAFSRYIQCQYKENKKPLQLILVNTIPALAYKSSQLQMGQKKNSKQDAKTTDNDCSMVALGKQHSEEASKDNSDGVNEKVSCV
Summary of the method: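 Antagonist-mode intracellular calcium assay: DOI (4 nM) added after 5 min compound pre-incubation at room temperature to dye-loaded HTR2A-CHO cells. Fluorescence followed for 3 min, sampled every second.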

[10] = molecular target: 5-hydroxytryptamine receptor 2A (Homo sapiens) (UniProt P28223); test: 5-hydroxytryptamine receptor 2A (HTR2A) small molecule agonists, cell-based qHTS assay (AID 1963587); note: nearly all actives have a fitted effect of over 30% in size; note: potency is the fitted concentration of half-maximal effect
Summary of the method: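 HTR2A-CHO cells, plated 18 h at 37 C/5% CO2, dye-loaded 1 h at 37 C; compounds in DMSO added by pin tool (agonist mode). Intracellular calcium flux read as kinetic fluorescence on FDSS over 2 min at 1 s intervals.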

[11] = molecular target: Muscarinic acetylcholine receptor M1 (Homo sapiens) (UniProt P11229); test: Cholinergic receptor muscarinic 1 (CHRM1) small molecule antagonists, cell-based qHTS assay (AID 1963588); note: nearly all actives have a fitted effect of over 40% in size
Muscarinic acetylcholine receptor M1 (Homo sapiens), sequence (P11229 whole entry, looked up): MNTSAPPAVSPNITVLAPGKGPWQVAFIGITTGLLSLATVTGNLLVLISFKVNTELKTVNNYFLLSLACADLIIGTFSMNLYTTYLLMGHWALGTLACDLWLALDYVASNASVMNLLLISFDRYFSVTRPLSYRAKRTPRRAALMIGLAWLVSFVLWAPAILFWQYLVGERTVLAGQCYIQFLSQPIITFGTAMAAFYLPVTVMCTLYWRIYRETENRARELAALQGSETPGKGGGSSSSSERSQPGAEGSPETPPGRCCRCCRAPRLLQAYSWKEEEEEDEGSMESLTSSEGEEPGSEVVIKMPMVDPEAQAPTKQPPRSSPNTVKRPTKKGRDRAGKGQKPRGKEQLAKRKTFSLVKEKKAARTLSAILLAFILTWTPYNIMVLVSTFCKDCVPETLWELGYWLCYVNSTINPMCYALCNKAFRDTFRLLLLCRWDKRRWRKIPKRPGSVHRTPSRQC
Summary of the method: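 CHRM1-CHO calcium-flux assay, antagonist mode. Cells were seeded 18 h, dye-loaded 1 h at 37 C and given compound for 5 min at RT, then acetylcholine was added at 50nM. FDSS fluorescence was read 3 min; 15 concentrations, three runs.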

[12] = molecular target: Muscarinic acetylcholine receptor M1 (Homo sapiens) (UniProt P11229); test: Cholinergic receptor muscarinic 1 (CHRM1) small molecule agonists, cell-based qHTS assay (AID 1963589); note: nearly all actives have a fitted effect of over 35% in size
Summary of the method: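 Human M1 in stable CHO line; 18 h plating, 1 h dye load 37 C; cpd added (agonist mode); Ca2+ fluorescence kinetic read, 1 s intervals; 15 conc, 3 runs.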

[13] = cAMP Responsive Elements (CRE) small molecule agonists, cell-based qHTS assay (AID 1963590)
Summary of the method: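 HEK 293T CRE-bla, 2,000 cells/well, 18 h preincubation 37 C/5% CO2; cpds (DMSO) pinned, 3 h; LiveBLAzer B/G FRET substrate, 2 h RT.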

[14] = cAMP Responsive Elements (CRE) small molecule antagonists, cell-based qHTS assay (AID 1963591; active = well fitted inhibition curve with a large enough effect in the signal ratio in the repeat runs, not every such curve was filed as active; the % refers to the signal ratio)
Summary of the method: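 Beta-lactamase reporter read by FRET substrate (LiveBLAzer B/G) after 2 h at room temperature. CRE-bla HEK293T cells had received compound plus 0.25 uM (final) NKH477 for 3 h at 37 °C.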

[15] = molecular target: Beta-2 adrenergic receptor (Homo sapiens) (UniProt P07550); test: Adrenergic beta2 receptor (ADRB2) small molecule antagonists, cell-based qHTS assay (AID 1963592); note: series mostly up to about 92 µM; nearly all actives have a fitted effect of over 50% in size
Beta-2 adrenergic receptor (Homo sapiens), sequence (P07550 whole entry, looked up): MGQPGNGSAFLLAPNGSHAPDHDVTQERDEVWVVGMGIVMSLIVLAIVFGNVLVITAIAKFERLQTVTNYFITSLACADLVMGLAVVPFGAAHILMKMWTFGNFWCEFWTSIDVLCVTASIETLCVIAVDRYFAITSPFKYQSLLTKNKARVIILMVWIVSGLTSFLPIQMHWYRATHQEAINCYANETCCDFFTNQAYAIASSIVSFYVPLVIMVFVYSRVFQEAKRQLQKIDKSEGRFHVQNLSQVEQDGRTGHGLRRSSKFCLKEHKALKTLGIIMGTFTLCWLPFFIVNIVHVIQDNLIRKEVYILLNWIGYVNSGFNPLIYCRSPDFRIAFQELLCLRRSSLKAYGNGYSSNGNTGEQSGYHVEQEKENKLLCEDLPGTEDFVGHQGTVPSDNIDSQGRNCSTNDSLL
Summary of the method: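 Cells (CHO, stable ADRB2 overexpression) incubated 18-20hr at 37C; compounds added from DMSO; agonist mix (1nM isoproterenol, 100uM IBMX, 25uM Ro-20-1724) added; 0.5hr RT; d2-cAMP and anti-cAMP-cryptate added; 1hr RT; 665/615 nm read.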

[16] = molecular target: Beta-2 adrenergic receptor (Homo sapiens) (UniProt P07550); test: Adrenergic beta2 receptor (ADRB2) small molecule agonists, cell-based qHTS assay (AID 1963593);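 note: CHO cells stably overexpressing human ADRB2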
Summary of the method: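 CHO cells stably over-expressing ADRB2 were plated overnight at 37C, then dosed with compounds plus a stimulation mix containing 100uM IBMX and 25uM Ro-20-1724 for 0.5hr at room temperature. cAMP was measured by HTRF competition, 1hr.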

[17] = molecular target: D(2) dopamine receptor (Homo sapiens) (UniProt P14416); test: Dopamine D2 receptor (DRD2) small molecule antagonists, cell-based qHTS assay (AID 1963595; active = well fitted inhibition curve with a large enough effect in the signal ratio in the repeat runs, with a control signal flat; the % refers to the signal ratio; note: potency is the fitted concentration of half-maximal effect)
D(2) dopamine receptor (Homo sapiens), sequence (P14416 whole entry, looked up): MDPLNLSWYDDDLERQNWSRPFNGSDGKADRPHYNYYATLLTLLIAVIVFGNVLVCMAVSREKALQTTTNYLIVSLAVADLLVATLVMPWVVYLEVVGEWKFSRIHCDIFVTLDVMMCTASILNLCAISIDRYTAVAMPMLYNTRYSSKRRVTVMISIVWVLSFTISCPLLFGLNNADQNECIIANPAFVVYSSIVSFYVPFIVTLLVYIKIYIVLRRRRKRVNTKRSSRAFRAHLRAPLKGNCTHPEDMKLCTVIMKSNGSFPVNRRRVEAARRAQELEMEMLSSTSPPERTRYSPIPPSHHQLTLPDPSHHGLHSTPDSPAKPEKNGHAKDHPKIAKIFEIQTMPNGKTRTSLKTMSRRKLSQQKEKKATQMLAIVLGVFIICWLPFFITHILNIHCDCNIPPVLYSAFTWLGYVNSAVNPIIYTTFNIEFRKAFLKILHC
Summary of the method: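 In this cell-based antagonist screen, compounds act for 10 min at room temperature before a 30 min challenge with 12 nM quinpirole and 200 nM NKH477. cAMP is quantified by HTRF competition in DRD2-HEK293 cells containing 0.1 mM Ro20-1724.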

[18] = p53 small molecule agonists, cell-based qHTS assay: qHTS cell viability counter screen (AID 1963581); note: nearly all actives have a fitted effect of over 45% in size; note: potency is the fitted concentration of half-maximal effect
Summary of the method: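 HCT-116 p53RE-bla cells, 4,000/well, plated 5 h before compound pin transfer; 16 h at 37 C; bla substrate 2 h RT; then CellTiter-Glo, 30 min RT, luminescence.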

[19] = molecular target: D(2) dopamine receptor (Homo sapiens) (UniProt P14416); test: Dopamine D2 receptor (DRD2) small molecule agonists, cell-based qHTS assay (AID 1963594); note: nearly all actives have a fitted effect of over 35% in size
Summary of the method: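 HEK293 cells stably expressing DRD2 were cultured 24 h at 37 C, then given Ro20-1724 (0.1 mM final) and compounds for 10 min at room temperature. NKH477 (200nM) was then added for 30 min. cAMP was read by HTRF.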

[20] = p53 small molecule agonists, cell-based qHTS assay with human liver microsomes (AID 1963577)
Summary of the method: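 Compounds act here after metabolic activation: human liver microsomes and NADPH, both at 0.5 mg/mL final, were co-added to p53RE-bla cells. Incubation ran 16 h at 37 C, followed by LiveBLAzer detection.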

Row | Compound | Potency [1] | Potency [2] | Potency [3] | Potency [4] | Potency [5] | Potency [6] | Potency [7] | Potency [8] | Potency [9] | Potency [10] | Potency [11] | Potency [12] | Potency [13] | Potency [14] | Potency [15] | Potency [16] | Potency [17] | Potency [18] | Potency [19] | Potency [20]
1 | CCCCC(=O)Cl | inactive | inactive | inactive | inactive | inactive | inactive | inactive | inactive | inactive | inactive | inactive | inactive | inactive | inactive | inactive | inactive | inactive | – | – | –
2 | COP(=S)(OC)Oc1ccc(S(N)(=O)=O)cc1 | inactive | inactive | inactive | inactive | – | – | inactive | inactive | inactive | inactive | inactive | inactive | inactive | inactive | inactive | – | inactive | inactive | inactive | –
3 | O=C1CN=C(c2ccccc2)c2cc(Cl)ccc2N1CC1CC1 | inactive | inactive | – | inactive | – | inactive | inactive | – | inactive | inactive | inactive | inactive | – | – | – | – | inactive | inactive | inactive | –
4 | Cc1cc(C(F)(C(F)(F)F)C(F)(F)F)ccc1NC(=O)c1cccc(I)c1C(=O)NC(C)(C)CS(C)(=O)=O | inactive | inactive | inactive | inactive | – | inactive | inactive | – | inactive | inactive | inactive | inactive | inactive | inactive | inactive | inactive | inactive | – | inactive | –
5 | COc1nn(C(=O)NS(=O)(=O)c2ccccc2OC(F)(F)F)c(=O)n1C | inactive | inactive | inactive | – | – | inactive | inactive | – | inactive | – | inactive | – | inactive | inactive | inactive | inactive | inactive | inactive | inactive | –
6 | C=CCC1=C(C)C(OC(=O)C2C(C=C(C)C)C2(C)C)CC1=O (configuration not stated) | 34.4 µM (active) | 23 µM (active) | inactive | inactive | inactive | – | – | – | – | inactive | – | inactive | – | – | inactive | – | 57.8 µM (active) | 28.9 µM (active) | – | –
7 | CN1C(=O)COc2c(C(=O)NC3CN4CCC3CC4)cc(Cl)cc21 (configuration not stated) | inactive | inactive | inactive | inactive | – | inactive | inactive | – | – | – | – | – | inactive | – | inactive | – | inactive | inactive | inactive | –
8 | [Cl][Hg][c]1ccccc1 | 2.73 µM (active) | 0.969 µM (active) | inactive | – | inactive | – | 8.14 µM (active) | – | – | 49 µM (active) | inactive | – | – | – | – | – | – | 2.89 µM (active) | – | inactive
9 | Oc1ccc(C(=C(Cl)Cl)c2ccc(O)cc2)cc1 | 68.5 µM (active) | inactive | inactive | inactive | inactive | 51.2 µM (active) | inactive | inactive | inactive | – | – | – | inactive | – | – | – | inactive | – | inactive | –
10 | CN(C)C1CCCCC1 | inactive | inactive | inactive | inactive | – | inactive | inactive | – | inactive | inactive | inactive | inactive | – | inactive | inactive | – | inactive | inactive | inactive | –
